{"source": "PubChem BioAssay (NCATS)", "note": "Results filed as inconclusive are left out. Activity calls are given as the source filed them. Calls come from the whole dose curve; as a rule, active = well fitted curve in the direction sought with a large enough effect in the signal ratio; inconclusive = small, poorly fitted or top-dose-only effect, or effect the other way, or a change in a side signal; inactive = no such curve, though single readings can be large or run the other way; the % refers to the signal ratio.", "data": [{"test": "Validation of Assay for Modulators of Lamin A Splicing (AID 1459);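 note: cells exposed to compound for two days before reading; ratio rise marks activators and ratio drop marks inhibitors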", "details": "Lamin A splicing dual RFP/GFP fluorescence reporter; series mostly up to 9.22 µM", "text": "Hutchinson-Gilford Progeria Syndrome (HGPS) is a pediatric premature aging disease caused by a spontaneous mutation in the lamin A/C (LMNA) gene. The mutation activates a cryptic splice site in the LMNA pre-mRNA which results in production of a pre-lamin A protein that cannot be processed properly. The mutant protein accumulates in the nucleus and negatively affects numerous cellular functions. Correction of the splicing defect in HGPS patient cells using a targeted oligonucleotide (exo11) leads to reversal of the cellular disease phenotypes. To identify small molecule modulators of aberrant LMNA splicing, a homogenous assay was constructed in HeLa cells that used a GFP containing minigene to report on correction of aberrant splicing in lamin A and a RFP (DsRed2) to report on cell viability, uniformity and nonspecific effects on the assay signal. This assay was adapted to laser-scanning microplate cytometry (Acumen, TTP Labtech) where miniaturization of the assay to a 1,536-well plate format was possible.\nBowen, W. P.; Wylie, P. G. Application of Laser-Scanning Fluorescence Microplate Cytometry in High Content Screening. Assay Drug Dev Technol 2006;4:209-221.\nScaffidi P, Misteli T. Reversal of the cellular phenotype in the premature aging disease Hutchinson-Gilford progeria syndrome. Nat. Med. 2005;11:440-445.\nNCGC Assay Protocol Summary:\nReagents/Controls: Stable clones expressing DsRed2 and lamin A-EGFP were generated by Cell and Molecular Technologies in S3 HeLa cells.\nHeLa cells were prepared for the assay when they were 70-90% confluent. The cells were counted and resuspended in Opti-MEM I (no phenol red; Gibco), 2% FBS, 1% penicillin/ streptomycin (Gibco) at concentration of 120 cells/uL concentration. The suspension was passed through a Falcon basket filter with pore size 40um (Beckton Dickson).\nControl titrations: column […] 1536-well plate contained a sixteen point titration (1:2 dilutions) in duplicate of ancitabine (Sigma: A8598) beginning at 40 uM final concentration. Column 2 contained a sixteen point titration (1:2 dilutions) of cycloheximide beginning at 1.4 mM final concentration. Column 3 contained ancitabine at 40 uM and column 4 contained was the vehicle control (0.5% DMSO final concentration).\n5 uL of HeLa cells were plated in Aurora LoBase black clear bottom (cyclic-olefin polymer) 1536-well plates at a final density of 600 cells/well. Controls and library compounds were added with a 1536-well pin array using the Kalypsys pin-tool. The plates were then incubated for 48 hrs in a cell-culture incubator (37 °C; 5% CO2, 98% humidity). Following incubation the plates were read on the Acumen Explorer using the 488 nm laser. Data was collected on objects between 10 and 100 um in size. Cell objects were defined by a 15 um width x 10 um depth filter. The ratio of the total object intensity in PMT1 (500-530 nm emission; GFP) over PMT3 (575-640 nm emission; RFP) was calculated for analysis.\nKeywords: NIH Roadmap, MLSCN, MLI, MLSMR, qHTS, NCGC, lamin A, Progeria, RNA splicing.", "values": [{"smiles": "CN1C2CCC1CC(OC(c1ccccc1)c1ccccc1)C2", "note": "(stereo not given)", "outcome": "inactive"}, {"smiles": "Cc1cccc(C)c1OCC(N)C(C)C", "note": "(stereo not given)", "outcome": "inactive"}, {"smiles": "CCCCCCC/C=C\\CCCCCCCCC(=O)O", "outcome": "inactive"}, {"smiles": "NCCC1CCCC(CCN)N1", "note": "(stereo not given)", "outcome": "inactive"}, {"smiles": "CCCOC(=O)c1c(-c2ccccc2)nc(CC)c(C(=O)SCC)c1CCC", "outcome": "inactive"}, {"smiles": "NC1(C(=O)O)CCCCC1", "outcome": "inactive"}, {"smiles": "Oc1ccc(Cn2cc[nH]c2=S)cc1", "outcome": "inactive"}, {"smiles": "N[C@@H](CCCC(=O)O)C(=O)O", "outcome": "inactive"}, {"smiles": "N[C@H](C(=O)O)[C@H]1C[C@@H]1C(=O)O", "outcome": "inactive"}, {"smiles": "CC(=O)NCCc1c[nH]c2ccc(O)cc12", "outcome": "inactive"}, {"smiles": "N=C(N)SCCN", "outcome": "inactive"}, {"smiles": "N[C@@H](Cc1ccc(F)cc1)C(=O)O", "outcome": "inactive"}, {"smiles": "NC(N)=NC(N)=Nc1ccccc1", "outcome": "inactive"}, {"smiles": "COCc1nc2c([nH]1)c(=O)n(C)c(=O)n2CC(C)C", "outcome": "inactive"}, {"smiles": "C#CCn1c(=O)c2c(ncn2C)n(C)c1=O", "outcome": "inactive"}, {"smiles": "N=C(N)c1ccc(N)cc1", "outcome": "inactive"}, {"smiles": "CC(N)(Cc1ccc(O)cc1)C(=O)O", "note": "(stereo not given)", "outcome": "inactive"}, {"smiles": "O=C(O)C1CCNCC1", "outcome": "inactive"}, {"smiles": "CC1CCN(CC[C@H]2CCCN2S(=O)(=O)c2cccc(O)c2)CC1", "outcome": "inactive"}, {"smiles": "CCCCCCCCCC[Si](C)(C)CCC(=O)NC(Cc1ccc(C)cc1)c1ccccc1", "note": "(stereo not given)", "outcome": "inactive"}, {"smiles": "COc1ccccc1N1CCN(CCCNc2c(C)c(=O)n(C)c(=O)n2C)CC1", "outcome": "inactive"}, {"smiles": "COC(=O)C(N)Cc1ccc(Cl)cc1", "note": "(stereo not given)", "outcome": "inactive"}, {"smiles": "O=C(O)c1cc2cc(F)ccc2[nH]1", "outcome": "inactive"}, {"smiles": "COc1cc(/C=C(\\C#N)C(=O)c2ccc(O)c(O)c2)cc(I)c1O", "outcome": "inactive"}, {"smiles": "C=CC1(C)CC(=O)C2(O)C(C)(O1)C(OC(C)=O)C(O)C1C(C)(C)CCC(O)C12C", "note": "(stereo not given)", "outcome": "inactive"}, {"smiles": "Cc1nc(N=Nc2ccc(C(=O)O)cc2)c(COP(=O)(O)O)c(C=O)c1O", "outcome": "inactive"}, {"smiles": "O=[N+]([O-])c1cccc2cn[nH]c12", "outcome": "inactive"}, {"smiles": "Cc1nc(N=Nc2ccc(S(=O)(=O)O)cc2S(=O)(=O)O)c(COP(=O)(O)O)c(C=O)c1O", "outcome": "inactive"}, {"smiles": "Cn1c(=O)c2[nH]c(C3CCCC3)nc2n(C)c1=O", "outcome": "inactive"}, {"smiles": "NCC(O)c1ccc(O)c(O)c1", "note": "(stereo not given)", "outcome": "inactive"}, {"smiles": "CNc1ncnc2c1ncn2[C@H]1C[C@H](OP(=O)(O)O)[C@@H](COP(=O)(O)O)O1", "outcome": "inactive"}, {"smiles": "Cn1c(=O)[nH]c2ncn(C)c2c1=O", "outcome": "inactive"}, {"smiles": "NCCCCN", "outcome": "inactive"}, {"smiles": "NC1C=CC=C(C(=O)O)C1", "note": "(stereo not given)", "outcome": "inactive"}, {"smiles": "CCCc1c(-c2ccc(O)cc2)nn(-c2ccc(O)cc2)c1-c1ccc(O)cc1", "outcome": "inactive"}, {"smiles": "O=C(O)[C@H]1NCCC[C@H]1C(=O)O", "outcome": "inactive"}, {"smiles": "OCC1NCC(O)C(O)C1O", "note": "(stereo not given)", "outcome": "inactive"}, {"smiles": "O=c1onc2n1-c1cc(Br)ccc1OC2", "outcome": "inactive"}, {"smiles": "C=CCN1CCc2cc(O)c(O)cc2C(c2ccccc2)C1", "note": "(stereo not given)", "outcome": "inactive"}, {"smiles": "CCN(CC)CCOC(=O)c1cc(Cl)c(N)cc1OC", "outcome": "inactive"}]}]}
